Compound activity deposited in PubChem BioAssay by National Center for Advancing Translational Sciences (NCATS).
Hits are enriched below; roughly 19% of the tested compounds scored in any of these assays.
ELG1 DNA repair – inhibitors of ELG1-dependent DNA repair in HEK293T cells. HEK293T ELG1-luciferase reporter, luminescence, 16 h; DNA damage induced by 5-fluorouridine. Potency, µM (titrated, usually from 46.1 µM), actives largely listed as inhibitors. 2.3% of 330,000 active; further: nearly all actives have a fitted effect of over 55% in size
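5-Fluorouridine DNA damage + compound/DMSO, 2,000 cells/well, 16 h, 37 °C/5% CO2. ONE-Glo, 30 min RT, luminescence. Readout = decrease in reporter signal.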
IL-1B inflam inh – blocks inflammasome-driven IL-1 beta release. THP-1 LPS/ATP IL-1B secretion, AlphaLISA, 16 h; stronger effect = lower value. activity change, % at 57.5 µM. 4.7% of 360,000 active; in the data active means activity change below about -50%; inconclusive means mostly about -30% to -49%
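Secreted IL-1B measured by AlphaLISA bead assay after 16 h compound exposure of THP-1 cells; compounds (final up to 57.5 uM) added 1 h before LPS (250 ng/mL) and ATP (1.25 mM) stimulation; lower signal means less secretion.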
HT1080 IDH1KD tx – toxicity to HT-1080 IDH1 knockdown cells (counter line); HT-1080 IDH1 knockdown viability, ATP luminescence, 48 h; Potency, µM (doses to about 46.1 µM), usual class: cytotoxic; 2% of 360,000 active
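Cytotoxicity counter-line: IDH1KD HT-1080, 48 h, CellTiter-Glo. Curves classed by r2, magnitude and activity.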
HT1080-NT tox – kills 2HG-producing HT-1080-NT fibrosarcoma cells | Potency, µM (top dose mostly 46.1 µM), actives largely listed as cytotoxic | HT-1080-NT fibrosarcoma viability, CellTiter-Glo ATP luminescence, 48 h | 1.6% of 360,000 active;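 further: NT is the 2HG producing partner of a matched IDH1 knockdown line; nearly all actives have a fitted effect of over 55% in size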
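HT-1080-NT fibrosarcoma cells (2HG-overproducing), 750 cells/well in RPMI with 5% FBS, dosed after 2 h and incubated 48 h at 37C. CellTiter-Glo luminescence normalized to DMSO and no-cell wells; concentration-response curves fitted and classed.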
TDP1 cell noCPT – qHTS for Inhibitors of human tyrosyl-DNA phosphodiesterase 1 (TDP1): qHTS in cells in absence of CPT; DT40 Tdp1-/- hTDP1 cells, no CPT, ATP luminescence, 48 h; Potency, µM (doses to about 46.2 µM), hits mostly inhibitors; 15% of 420,000 active; AID 686978, 2013; further: nearly all actives have a fitted effect of over 55% in size
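Cells were dispensed at 400 per well, compounds added by pin tool, plates incubated ≥48 hr at 37 °C, then CellTiter-Glo added for 30 min at room temperature before luminescence reading. Line: DT40 Tdp1-/- complemented with hTDP1; camptothecin omitted.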
TDP1 cell CPT – growth inhibition of DT40 Tdp1-/-;hTDP1 cells with camptothecin (screen for TDP1 inhibitors). chicken DT40 Tdp1-/-;hTDP1 cells + 20 nM CPT, ATP luminescence, 48 h. Potency, µM (series often up to 46.2 µM), usual class: inhibitors. 12% of 420,000 active. AID 686979; further: nearly all actives have a fitted effect of over 55% in size
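Chicken DT40 Tdp1-/- cells stably complemented with human TDP1 were seeded at 400 cells/well in medium containing 20 nM camptothecin, exposed to pin-transferred compounds, and grown at 37 °C for at least 48 hr. Viability was read as ATP luminescence.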
ELG1 FLuc counter – luciferase inhibition in cell-free luciferin readout for ELG1 hits; shares compounds with ELG1 DNA repair; cell-free firefly luciferase luminescence counter-screen, ViewLux; Potency, µM (highest dose often 46.1 µM), most hits filed as inhibitors; 3% of 350 active
ELG1-Luc inh – confirmation of human ELG1-dependent DNA repair inhibitors; shares compounds with ELG1 DNA repair; HEK293T ELG1-luciferase levels, luminescence; cells co-treated with 5-fluorouridine; Potency, µM (top dose mostly 46.1 µM), actives largely listed as inhibitors; 68% of 670 active; AID 624248; further: nearly all actives have a fitted effect of over 55% in size
Target sequence (Q96QE3 whole entry, looked up): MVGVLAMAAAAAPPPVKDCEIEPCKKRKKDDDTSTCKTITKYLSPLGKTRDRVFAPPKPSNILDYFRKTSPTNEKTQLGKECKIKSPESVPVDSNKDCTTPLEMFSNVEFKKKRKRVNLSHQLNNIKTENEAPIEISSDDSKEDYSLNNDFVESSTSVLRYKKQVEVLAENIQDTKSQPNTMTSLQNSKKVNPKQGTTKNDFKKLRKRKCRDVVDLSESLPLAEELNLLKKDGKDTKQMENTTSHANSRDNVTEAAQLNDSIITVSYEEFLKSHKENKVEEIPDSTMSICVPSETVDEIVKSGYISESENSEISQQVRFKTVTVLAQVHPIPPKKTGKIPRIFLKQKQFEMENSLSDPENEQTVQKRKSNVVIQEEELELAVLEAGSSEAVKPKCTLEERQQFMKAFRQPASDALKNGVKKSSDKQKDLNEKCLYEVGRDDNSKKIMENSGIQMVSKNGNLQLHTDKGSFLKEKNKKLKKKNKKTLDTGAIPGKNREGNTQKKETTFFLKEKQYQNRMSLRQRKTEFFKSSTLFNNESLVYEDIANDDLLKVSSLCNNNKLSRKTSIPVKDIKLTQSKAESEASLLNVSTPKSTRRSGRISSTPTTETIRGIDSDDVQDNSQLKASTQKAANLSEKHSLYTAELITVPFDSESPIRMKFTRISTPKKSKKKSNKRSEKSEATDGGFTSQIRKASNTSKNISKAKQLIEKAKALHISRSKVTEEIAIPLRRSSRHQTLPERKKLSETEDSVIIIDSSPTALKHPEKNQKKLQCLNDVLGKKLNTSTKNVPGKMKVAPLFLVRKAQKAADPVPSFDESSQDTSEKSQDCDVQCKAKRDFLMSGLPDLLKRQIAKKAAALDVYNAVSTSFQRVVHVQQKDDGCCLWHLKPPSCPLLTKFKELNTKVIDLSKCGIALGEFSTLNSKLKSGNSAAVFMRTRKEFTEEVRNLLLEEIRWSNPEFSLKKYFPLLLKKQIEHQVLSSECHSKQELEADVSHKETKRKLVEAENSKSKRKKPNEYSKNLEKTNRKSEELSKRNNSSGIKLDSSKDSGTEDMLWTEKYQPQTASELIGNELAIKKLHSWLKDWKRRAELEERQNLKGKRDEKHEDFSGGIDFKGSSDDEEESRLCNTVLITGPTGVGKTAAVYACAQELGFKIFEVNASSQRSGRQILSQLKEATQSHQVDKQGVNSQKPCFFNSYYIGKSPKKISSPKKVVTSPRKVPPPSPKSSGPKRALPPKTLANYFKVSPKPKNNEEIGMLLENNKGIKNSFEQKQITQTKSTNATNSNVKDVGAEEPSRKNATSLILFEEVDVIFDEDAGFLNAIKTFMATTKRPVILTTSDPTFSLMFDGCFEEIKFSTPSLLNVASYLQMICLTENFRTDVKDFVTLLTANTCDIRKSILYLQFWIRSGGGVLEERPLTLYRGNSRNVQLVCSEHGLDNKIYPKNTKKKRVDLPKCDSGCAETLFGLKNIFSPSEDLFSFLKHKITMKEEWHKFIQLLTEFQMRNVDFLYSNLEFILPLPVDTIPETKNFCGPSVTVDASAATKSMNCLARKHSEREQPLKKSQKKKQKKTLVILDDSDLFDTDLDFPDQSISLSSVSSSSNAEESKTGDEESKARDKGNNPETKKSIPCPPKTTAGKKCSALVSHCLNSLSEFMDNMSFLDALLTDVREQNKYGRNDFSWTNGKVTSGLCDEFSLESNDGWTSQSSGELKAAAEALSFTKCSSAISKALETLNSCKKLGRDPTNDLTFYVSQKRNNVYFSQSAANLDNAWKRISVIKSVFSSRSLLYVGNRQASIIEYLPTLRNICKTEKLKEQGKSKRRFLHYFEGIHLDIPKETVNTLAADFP
ELG1-Luc MMS – MMS-stimulated human ELG1 repair inhibition, confirmed | shares compounds with ELG1 DNA repair | HEK293T luciferase-tagged ELG1 level, MMS stimulated | Potency, µM (doses to about 46.1 µM), usual class: inhibitors | 53% of 670 active | AID 624249; further: nearly all actives have a fitted effect of over 60% in size
ELG1 5-FU – confirmation of ELG1 repair inhibitors: viability with 5FU | shares compounds with ELG1 DNA repair | cell viability with 5-FU, ELG1-dependent repair | Potency, µM (titrated, usually from 46.1 µM), hits mostly cytotoxic | 670 tested, under 10 active;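 further: ELG1-luc HEK293T cells cotreated with 5-fluorouridine at 10 µM final; viability measured 16 h after compound addition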
ELG1 MMS viab – confirmation of ELG1 repair inhibitors: viability with MMS; shares compounds with ELG1 DNA repair; Cell viability with MMS, ELG1-dependent DNA repair; Potency, µM (doses to about 46.1 µM), most hits filed as cytotoxic; 33% of 670 active; AID 624251;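 further: ELG1-luc HEK293T cells co-treated with 10 µM MMS; viability read 16 h after compound addition; nearly all actives have a fitted effect of over 60% in size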
ELG1 unstim viab – counter-screen for ELG1 repair inhibitors: unstimulated cell viability | shares compounds with ELG1 DNA repair | cell viability counter-screen, unstimulated, luminescence | Potency, µM (series often up to 45.9 µM), actives largely listed as cytotoxic | 8% of 900 active | AID 624252;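 further: compound exposure lasted 16 hours before reading; nearly all actives have a fitted effect of over 55% in size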
FLuc biochem – inhibits purified firefly luciferase, counter-screen for ELG1 hits. purified firefly luciferase, luminescence counter-screen. 10% of 350 active. shares compounds with ELG1 DNA repair. AID 624253. Potency, µM (titrated, usually from 57.5 µM), usual class: inhibitors
Large screens that a line does not name were inactive (follow-up assays come after a bar, where shown). Unless noted, the call rests on the fitted dose curve; in most records, active means well fitted curve in the direction sought with a large enough effect; inconclusive means small, poorly fitted or top-dose-only effect, or another doubt; inactive means no such curve, though single readings can be large; an effect the other way counts as inactive or inconclusive.

CCN(CC)Cc1c(O)ccc2c([N+](=O)[O-])c(C)n(-c3ccc(OC)cc3)c12	ELG1 DNA repair 2.3µM, IL-1B inflam inh -75, HT1080 IDH1KD tx inconclusive, HT1080-NT tox inconclusive, TDP1 cell noCPT 16µM, TDP1 cell CPT 7.3µM | ELG1-Luc inh 4µM | ELG1-Luc MMS inconclusive | ELG1 5-FU inactive | ELG1 MMS viab inactive | ELG1 unstim viab inactive
CCN(CC)C(=O)Cn1cnc2sc(C(=O)NCCCN3CCOCC3)c(C)c2c1=O	none
Cc1csc2ncnc(NCCc3ccccn3)c12	ELG1 DNA repair 1.5µM, TDP1 cell noCPT 3.7µM, TDP1 cell CPT 6.5µM | ELG1-Luc inh inconclusive | ELG1-Luc MMS 1.6µM | ELG1 5-FU inactive | ELG1 MMS viab 2.2µM | ELG1 unstim viab inconclusive
C/C(=N\NC(=O)c1c(C)nc2ccccn12)c1ccc(O)cc1O	ELG1 DNA repair 2.9µM, HT1080 IDH1KD tx inconclusive, HT1080-NT tox inconclusive, TDP1 cell noCPT 3.7µM, TDP1 cell CPT 3.7µM | ELG1-Luc inh inconclusive | ELG1-Luc MMS inconclusive | ELG1 5-FU inactive | ELG1 MMS viab inconclusive | ELG1 unstim viab inconclusive
CCN(CC)C(=O)c1ccc2c3c(cccc13)C(=O)N(CCc1ccc(OC)c(OC)c1)C2=O	ELG1 DNA repair 4.6µM, IL-1B inflam inh -73, TDP1 cell noCPT 8.2µM, TDP1 cell CPT 8.2µM | ELG1-Luc inh 11µM | ELG1-Luc MMS 10µM | ELG1 5-FU inconclusive | ELG1 MMS viab 22µM | ELG1 unstim viab 25µM
O=C(CC12CC3CC(CC(C3)C1)C2)NCc1ccccc1	TDP1 cell noCPT inconclusive, TDP1 cell CPT inconclusive
COc1cc2c(cc1OC)CN(C(=O)c1nn(Cc3ccccc3)c(=O)c3ccccc13)CC2	ELG1 DNA repair 2.6µM, IL-1B inflam inh inconclusive, TDP1 cell noCPT 16µM, TDP1 cell CPT inconclusive | ELG1-Luc inh 1.1µM | ELG1-Luc MMS inconclusive | ELG1 5-FU inconclusive | ELG1 MMS viab inconclusive | ELG1 unstim viab inconclusive
O=C(NNc1ccnc2cc(Cl)ccc12)C1CCCCC1	ELG1 DNA repair 0.52µM, HT1080 IDH1KD tx inconclusive, HT1080-NT tox 3.7µM, TDP1 cell noCPT 0.65µM, TDP1 cell CPT 0.92µM | ELG1 FLuc counter inactive | ELG1-Luc inh inactive | ELG1-Luc MMS 0.89µM | ELG1 5-FU inactive | ELG1 MMS viab 0.71µM | ELG1 unstim viab inconclusive | FLuc biochem inactive
